Assay outcomes (PubChem BioAssay)
In the library only some 19% were active in any assay of this set; here they are far more common.
TDP1 cell CPT: DT40-hTDP1 cell growth loss with CPT. chicken DT40 Tdp1-/-;hTDP1 cells + 20 nM CPT, ATP luminescence, 48 h. Potency, µM (top dose mostly 46.2 µM), hits mostly inhibitors. 420,000 compounds, 12% hits. AID 686979; further: nearly all actives have a fitted effect of over 55% in size
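Chicken DT40 Tdp1-/- cells stably complemented with human TDP1 were seeded at 400 cells/well in medium containing 20 nM camptothecin, exposed to pin-transferred compounds, and grown at 37 °C for at least 48 hr. Viability was read as ATP luminescence.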
TDP1 cell noCPT: qHTS for Inhibitors of human tyrosyl-DNA phosphodiesterase 1 (TDP1): qHTS in cells in absence of CPT; DT40 Tdp1-/- hTDP1 cells, no CPT, ATP luminescence, 48 h; Potency, µM (top dose mostly 46.2 µM), hits mostly inhibitors; 420,000 compounds, 15% hits; AID 686978, 2013; further: nearly all actives have a fitted effect of over 55% in size
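Chicken DT40 Tdp1-/- cells complemented with human TDP1, screened without camptothecin (DMSO vehicle only), 400 cells/well. Compounds pin-transferred, cells incubated at 37 °C for at least 48 hr. Growth read as ATP-dependent luminescence (CellTiter-Glo, 30 min at RT).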
IL1B secr inh: inflammasome signaling inhibition, IL-1 beta readout | 360,000 compounds, 4.7% hits | activity change, % at 57.5 µM | THP-1 LPS/ATP IL-1B secretion, AlphaLISA, 16 h; active compounds read low; in the data active means activity change below about -50%; inconclusive means mostly about -30% to -49%
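Secreted IL-1B measured by AlphaLISA bead assay after 16 h compound exposure of THP-1 cells; compounds (final up to 57.5 uM) added 1 h before LPS (250 ng/mL) and ATP (1.25 mM) stimulation; lower signal means less secretion.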
HT1080-NT tox: kills 2HG-producing HT-1080-NT fibrosarcoma cells; HT-1080-NT fibrosarcoma viability, CellTiter-Glo ATP luminescence, 48 h; 360,000 compounds, 1.6% hits; Potency, µM (highest dose often 46.1 µM), actives largely listed as cytotoxic; AID 686970;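 further: NT is the 2HG producing partner of a matched IDH1 knockdown line; nearly all actives have a fitted effect of over 55% in size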
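Luminescent CellTiter-Glo readout after 48 hours of compound exposure at 37 degrees C defined viability of HT-1080-NT cells. Activity was normalized to DMSO wells and cell-free media wells; concentration-response curves were fitted and assigned curve classes.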
HT1080 IDH1KD tx: toxicity to HT-1080 IDH1 knockdown cells (counter line). AID 686971. 360,000 compounds, 2% hits. Potency, µM (series often up to 46.1 µM), hits mostly cytotoxic. HT-1080 IDH1 knockdown viability, ATP luminescence, 48 h
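Viability of IDH1-knockdown HT-1080 fibrosarcoma cells was assessed by CellTiter-Glo after 48 h at 37 °C with titrated compound; concentration-effect curves were classified by fit quality and response size.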
ELG1 DNA repair: blocks ELG1-dependent DNA repair in HEK293T cells | HEK293T ELG1-luciferase reporter, luminescence, 16 h; DNA damage induced by 5-fluorouridine | Potency, µM (series often up to 46.1 µM), actives largely listed as inhibitors | 330,000 compounds, 2.3% hits; further: nearly all actives have a fitted effect of over 55% in size
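DMSO vehicle served as the neutral condition. Each well held 2,000 cells given 5-fluorouridine plus compound; after 16 hr at 37 °C/5% CO2, ONE-Glo was added and luciferase measured 30 min later.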
A number is an active result; . = inactive; ? = inconclusive; / = no result given. Unless noted, the call rests on the fitted dose curve; in most records, active means well fitted curve in the direction sought with a large enough effect; inconclusive means small, poorly fitted or top-dose-only effect, or another doubt; inactive means no such curve, though single readings can be large; an effect the other way counts as inactive or inconclusive.

SMILES	TDP1 cell CPT	TDP1 cell noCPT	IL1B secr inh	HT1080-NT tox	HT1080 IDH1KD tx	ELG1 DNA repair
CC(=O)Nc1ccc(N2CCCC(C)C2)c([N+](=O)[O-])c1 (stereo not given)	.	23µM	.	?	.	.
COC(=O)c1c(NC(=O)c2ccccc2)sc(C(=O)c2ccccc2)c1C	16µM	15µM	.	?	?	?
Cc1ccc(NC(=O)CS(=O)(=O)c2nc(-c3ccc(C)cc3)cn2-c2ccc(C)cc2)cc1	21µM	15µM	/	/	/	/
COc1ccc(/C=C/C(=O)Nc2ccccc2C(=O)O)cc1OC	.	?	/	/	/	?
CCOC(=O)/C(C#N)=C\c1cc(OC)c(OC)cc1[N+](=O)[O-]	?	?	.	.	.	.
O=C(Nc1ccc(Cl)c(S(=O)(=O)N2CCOCC2)c1)c1cc2ccccc2oc1=O	?	?	.	.	.	?
CCCc1[nH]n(-c2nc3ccccc3s2)c(=O)c1C=NCCCOC	.	.	?	.	.	?
COc1ccc2oc(C(=O)Nc3nc4ccccc4[nH]3)c(C)c2c1	20.6µM	10.3µM	.	.	.	?
CCOc1ccccc1NC(=O)CN1C(=O)COc2ccccc21	.	.	.	.	.	.
CCC(Sc1ncnc2sc3c(c12)CCCC3)C(=O)OCC(C)C (stereo not given)	26µM	?	/	/	/	/
Cc1nn2c(N3CCN(C)CC3)cc(C(C)(C)C)nc2c1-c1ccccc1	?	?	-87	21µM	16µM	.
CCOC(=O)C1=C(C)N(c2ccc(C)cc2)C(=O)/C1=C\c1ccc(O)c(OC)c1	14.6µM	20.6µM	.	.	.	.
COc1cccc(CNC(=O)c2c(OC)cc(=O)n3c2CCN(C(=O)c2ccc(C)nc2)CC3)c1	.	.	/	/	/	/
Cc1cc(C)nc(NC(N)=NC(C)c2ccccc2)n1 (stereo not given)	?	16µM	?	?	.	?
CCOC(=O)C#CC(CCc1ccccc1)OS(N)(=O)=O (stereo not given)	?	?	-69.9	.	.	.
O=C(NCc1ccccn1)C1CC(c2ccc(Cl)c(Cl)c2)=NO1 (stereo not given)	?	21µM	.	.	?	?
Cc1ccc(-n2nc3c(=O)n(C(C)C(=O)NCc4ccccc4Cl)nc(C)c3c2C)cc1 (stereo not given)	?	?	.	.	.	.
CCCCC(=O)N1CCN(c2nc(-c3ccc(F)cc3)cs2)CC1	?	?	.	.	.	.
COc1ccc(N(C(=O)c2snc(C(N)=O)c2N)C(C(=O)NC2CCCC2)c2ccco2)c(OC)c1 (stereo not given)	?	23µM	-70	.	?	.
N/C(=N\N=C\c1ccnc2ccccc12)SC1CC(=O)N(c2ccc(Br)cc2)C1=O (stereo not given)	?	15µM	.	.	.	.
COc1ccc(-c2nn(-c3ccccc3)cc2/C=C/C(=O)O)cc1[N+](=O)[O-]	?	23µM	.	.	18µM	.
CC(=O)Oc1cc(O)c2c(=O)c(OC(C)=O)c(-c3ccc(OC(C)=O)c(OC(C)=O)c3)oc2c1	?	21µM	.	.	.	/
CC(=O)c1ccc(N2CCN(C(=O)c3ccc(Br)cc3)CC2)c(F)c1	9.2µM	13µM	.	.	.	?
CN(C)c1ccc(S(=O)(=O)N2CCCCC2)cc1NC(=O)CCNC(=O)c1ccccc1Cl	.	.	.	.	.	/
CCOC(=O)c1c(C)oc2ncnc(NCCCN3CCN(c4cc(C)ccc4C)CC3)c12	7.3µM	4.6µM	/	/	/	/
SMILES	TDP1 cell CPT	TDP1 cell noCPT	IL1B secr inh	HT1080-NT tox	HT1080 IDH1KD tx	ELG1 DNA repair
CCc1ccc(N2C(=O)CC(N(CC3CCCO3)C(=O)/C=C/C(=O)O)C2=O)cc1 (stereo not given)	.	.	.	.	.	.
COc1ccc(OC)c(NC(=O)c2ccccc2NS(=O)(=O)c2cccc3cccnc23)c1	.	29µM	.	.	.	.
CCOC(=O)CC(NS(=O)(=O)c1cc(-c2cc(C)no2)ccc1C)c1ccc(C)cc1 (stereo not given)	20.6µM	8.2µM	/	/	/	/
COc1ccc(N(Cc2nnc3n2CCCCC3)C(=O)Nc2ccc(Cl)cc2)cc1Cl	.	.	/	/	/	/
CC(C)=CCCC1(C)C=Cc2c(c(C)cc3c2[nH]c2cc(O)ccc23)O1 (stereo not given)	?	16µM	-74	?	?	.
CCc1ccc(NC(=O)CC(NCc2cccnc2)C(=O)O)cc1 (stereo not given)	.	.	/	/	/	/
CCOC(=O)C1(CCOc2ccccc2)CCN(Cc2ccccc2O)CC1	?	?	.	.	.	/
CSc1ccc(CCNC(=O)CN2C(=O)COc3ccc(S(=O)(=O)N4CCCC4)cc32)cc1	23µM	?	/	/	/	/
CCC(C(=O)NCCCN1CCCCCC1)n1nc(C)c2sc3ccccc3c2c1=O (stereo not given)	.	.	.	.	.	.
CCOc1ccc(NC(=O)c2cccc3c2C(=O)N(Cc2cccnc2)C3)cc1	?	?	-82	.	.	.
CCOc1ccccc1NC(=S)N1CCC(c2nc3ccccc3o2)CC1	?	?	.	.	.	.
CC(C)C1C(=O)N(Cc2cn(CCC3OCCO3)nn2)CCS(=O)(=O)N1Cc1ccc(-c2cccc(N(C)C)c2)cc1 (stereo not given)	.	?	.	.	.	/
O=[N+]([O-])c1cccc(-c2nnc(-c3ccccc3)o2)c1	.	.	.	.	.	?
C/C(CC(=O)Nc1ccc(C)c(Cl)c1)=N\NC(=O)Cc1ccccc1	.	.	.	.	.	.
O=C(N1CCOCC1)N1CCN(c2nc(-c3ccc(F)cc3)cs2)CC1	?	16µM	.	.	.	.
CC(=O)Nc1ccc(S(=O)(=O)NCCc2cc3c(C)ccc(C)c3[nH]c2=O)cc1	.	.	.	.	.	.
COc1ccccc1CN1C[C@@H]2C[C@@H](c3ccc4nsnc4c3)N3CCC[C@@]23C1=O	?	23.1µM	.	.	.	.
COc1cc(-c2noc(-c3ccc(NC4CCCCC4)c([N+](=O)[O-])c3)n2)cc(OC)c1OC	.	.	/	/	/	/
Cc1cc(C)n(-c2ccc(NC(=O)C3CCN(Cc4ccccn4)CC3)cc2)n1	.	.	.	.	.	.
Cc1ccc(OCCC(=O)Nc2cc(S(=O)(=O)N3CCOCC3)ccc2N2CCCC2)cc1	?	15µM	?	.	.	/
CC(C)CCC(C(=O)O)C(C)CC(=O)Nc1ccn(-c2ccccc2)n1 (stereo not given)	.	.	.	.	.	.
